# Compound activity from PubChem.
# RECQ1 inh-1: qHTS Assay for Inhibitors of RecQ-Like Dna Helicase 1 (RECQ1) | Potency, µM (doses to about 57.3 µM), for the others: top-dose activity, negative = inhibition, most hits filed as inhibitors | RECQ1 DNA unwinding, red fluorescence kinetic read | AID 2549, 2010 | actives 0.54% (n = 240,000);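 note: plate controls were vehicle for no effect and no enzyme for full effect; nearly all actives have a fitted effect of over 30% in size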
# Target sequence (P46063 whole entry, looked up): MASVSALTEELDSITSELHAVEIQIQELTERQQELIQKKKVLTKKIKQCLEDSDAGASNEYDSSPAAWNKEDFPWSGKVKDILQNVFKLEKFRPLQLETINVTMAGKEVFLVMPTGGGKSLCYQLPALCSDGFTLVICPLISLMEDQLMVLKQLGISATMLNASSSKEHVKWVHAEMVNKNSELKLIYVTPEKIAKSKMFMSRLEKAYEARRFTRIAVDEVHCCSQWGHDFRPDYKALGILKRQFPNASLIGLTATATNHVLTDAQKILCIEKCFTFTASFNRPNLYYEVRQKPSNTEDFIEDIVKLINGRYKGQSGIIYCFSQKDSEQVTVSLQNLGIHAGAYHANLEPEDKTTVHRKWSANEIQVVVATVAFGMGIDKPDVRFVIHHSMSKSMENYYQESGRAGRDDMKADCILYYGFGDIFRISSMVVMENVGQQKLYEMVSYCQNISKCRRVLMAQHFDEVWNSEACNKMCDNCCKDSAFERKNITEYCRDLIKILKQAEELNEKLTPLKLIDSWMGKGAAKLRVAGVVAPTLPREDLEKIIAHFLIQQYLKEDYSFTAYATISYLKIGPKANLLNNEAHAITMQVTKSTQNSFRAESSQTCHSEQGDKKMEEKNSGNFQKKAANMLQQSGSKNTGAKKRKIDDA
#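 50 nM RECQ1T1 preincubated 15 min with compound in Tris pH 8.0 buffer with MgCl2, DTT, Tween-20 and 2.5 ug/ml poly(dI-dC); started with 200 nM TAMRA/BHQ-2 forked duplex and 2 mM ATP. Unwinding read as fluorescence (525/598 nm), two reads 2 h apart.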
# KAT2A inh: qHTS Assay for Inhibitors of GCN5L2 | Histone acetyltransferase KAT2A (Homo sapiens), Q92830 | GCN5L2 HAT assay, ThioGlo1 CoA-SH fluorescence | Potency, µM (series often up to 58.9 µM), without a hit: at the highest dose activity change, negative = inhibition, most hits filed as inhibitors | actives 0.21% (n = 390,000); note: % is set by controls: 0 for no effect and ±100 for the full control effect
#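 GCN5L2 (20 nM) in 50mM HEPES pH 7.5, 0.1mM EDTA, 0.01% Tween-20 preincubated 15 min with compounds at room temperature. Reaction started with H3(1-25) 75uM, acetyl-CoA 70uM, ThioGlo1 50uM; CoA-thiol fluorescence (Ex340/Em540) read at 0 and 20 min.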
# BLM helicase inh: qHTS Assay for Inhibitors of Bloom's syndrome helicase (BLM) | actives 0.2% (n = 350,000) | Potency, µM (doses to about 56.1 µM), for inactives: at the highest dose activity change, negative = inhibition, usual class: inhibitors | recombinant BLM DNA unwinding, fluorescence dequenching;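 note: plate controls were vehicle for no effect and no enzyme for full effect; nearly all actives have a fitted effect of over 35% in size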
# WRN inhibitor: qHTS for Inhibitors of WRN Helicase; Potency, µM (series often up to 114 µM), inactives show at the top dose activity change, negative = inhibition, hits mostly inhibitors; WRN helicase unwinding, fluorescent forked duplex, kinetic; AID 651768, 2012; actives 0.46% (n = 360,000); note: % is set by controls: 0 for no effect and ±100 for the full control effect; nearly all actives have a fitted effect of over 55% in size
#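 WRN at 20 nM final preincubated with compound 15 min at room temperature; reaction started with 100 nM fluorophore/quencher forked duplex oligonucleotide and 2 mM ATP final. Unwinding followed kinetically by red fluorescence (ex 525, em 598 nm).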
# ERG Ets-DNA blk: qHTS for Small Molecule Inhibitors of the ERG Ets/DNA interaction; actives 0.028% (n = 370,000); AID 624246, 2012; fluorescence polarization, His-ERG Ets domain / labelled DNA; Potency, µM (top dose mostly 76.9 µM), inactives show at the top dose FP activity, negative = inhibition, actives largely listed as inhibitors; Transcriptional regulator ERG (Homo sapiens), P11308; active = well fitted inhibition curve with a large enough effect in the polarisation, with a control signal flat; inconclusive = small, poorly fitted or top-dose-only effect, or effect the other way, or a change in a side signal; inactive = no such curve, though single readings can be large or run the other way; the % refers to the polarisation;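 note: polarization taken with two DNA probes labelled with fluorescein and Texas red; % of control where 0% means no effect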
#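 His-tagged ERG Ets domain (1 uM in the protein solution; 300mM KCl, 50mM Tris-HCl, 1mM EDTA, 1mM DTT, pH 7.5) received compound, then a probe mix of 5 nM fluorescein-DNA and 100nM Texas-615-DNA. Fluorescence polarization was read for both dyes.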
# APEX1 inh: qHTS Assay for Inhibitors of the Human Apurinic/apyrimidinic Endonuclease 1 (APE1); DNA repair nuclease/redox regulator APEX1 (Homo sapiens), P27695; recombinant APE1, TAMRA/BHQ-2 abasic DNA cleavage fluorescence; Potency, µM (series often up to 65.8 µM), inactives show top-dose activity change, negative = inhibition, actives largely listed as inhibitors; actives 0.35% (n = 350,000);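 note: plate controls were vehicle for no effect and reference inhibitor for full effect; nearly all actives have a fitted effect of over 55% in size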
#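 APE1 at 0.75 nM final was preincubated with compound 15 min at room temperature, then 50 nM double-stranded THF abasic-site substrate (5'-TAMRA/3'-BHQ-2) was added. Fluorescence (ex 525/em 598 nm) was read kinetically; third-minus-first read gave activity.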
# RECQ1 conf: Confirmation qHTS Assay for Inhibitors of RecQ-Like Dna Helicase 1 (RECQ1). Potency, µM (top dose mostly 229 µM), for the others: top-dose activity change, negative = inhibition, actives largely listed as inhibitors. RECQ1 helicase DNA unwinding, fluorescence. actives 28% (n = 610). shares compounds with RECQ1 inh-1; note: % is set by controls: 0 for no effect and ±100 for the full control effect; nearly all actives have a fitted effect of over 45% in size
# ADP FP counter: Counterscreen for RECQ1 Inhibitors: ADP Fluorescence Polarization Displacement Assay. shares compounds with RECQ1 inh-1. ADP fluorescence polarization displacement counterscreen. Potency, µM (doses to about 228 µM), for inactives: at the top dose activity change, negative = inhibition, hits mostly inhibitors. actives 27% (n = 530). AID 2711, 2010; note: % is set by controls: 0 for no effect and ±100 for the full control effect; nearly all actives have a fitted effect of over 45% in size
# RECQ1 inh-2: Confirmation qHTS Assay for Inhibitors of RecQ-Like Dna Helicase 1 (RECQ1) - Round 2 Cherry Picks; Potency, µM (doses to about 119 µM), inactives show at the top dose activity, negative = inhibition, usual class: inhibitors; shares compounds with RECQ1 inh-1; actives 15% (n = 1,100); recombinant RECQ1 DNA unwinding, red fluorescence; note: % is set by controls: 0 for no effect and ±100 for the full control effect; nearly all actives have a fitted effect of over 50% in size
# An asterisk follows results filed as active; i = inactive; ? = inconclusive; . = no result shown; [ ] = another dose, or the depositor's remark. A selection: hits, their analogues and other compounds. The true share with any hit is near 0.88%. Unless noted, calls come from the whole dose curve; as a rule, active = well fitted curve in the direction sought with a large enough effect; inconclusive = small, poorly fitted or top-dose-only effect, or another doubt; inactive = no such curve, though single readings can be large; an effect the other way counts as inactive or inconclusive. Potency is the fitted concentration of half-maximal effect.
SMILES,RECQ1 inh-1,KAT2A inh,BLM helicase inh,WRN inhibitor,ERG Ets-DNA blk,APEX1 inh,RECQ1 inh-2,others
COc1ccccc1CCNC(=O)CSc1ccc(-c2ccco2)nn1,?,-15%,-11%,-10%,0%,?,-11%,
O=C(C=Cc1ccccc1)c1cc(Br)ccc1O,.,.,.,-18%,0%,.,.,
Cc1ccc(C)n1-c1cccc(C(=O)Nc2ccccc2)c1,i,-41%,4%,-3%,7%,11%,.,
O=c1c2c3c(sc2n(CCN2CCCC2)c(=O)n1Cc1ccco1)CCCCC3,-3%,2%,6%,-13%,-2%,2%,.,
COc1ccc(NC(=O)c2csc(Cc3ccc(Cl)cc3)n2)cc1,?,-3%,-10%,5%,-10%,6%,-48%,
O=C(CSc1ccc(Cl)cc1)N1CCN(c2c(Cl)cccc2[N+](=O)[O-])CC1,8.9µM*,-2%,-11%,-12%,-1%,-4%,-27%,RECQ1 conf=-6%[114 µM];ADP FP counter=-4%[91.9 µM]
Cc1ccc(CN(C)c2ccc(N3CCN(C)CC3)cc2)cc1,.,.,.,.,.,17%,.,
N=C1SC(c2ccccc2)C(=O)N1c1ncc(Cc2ccccc2Cl)s1 (centres undefined),25µM*,0%,-16%,?,-3%,-1%,?,
CC(C)(C)C1CCC2(CC1)C(C#N)=C(SCC(=O)Nc1ccccc1)NC(=O)C2C#N (centres undefined),13%,-9%,-18%,-32%,-3%,0%,.,
O=C(O)c1c2c(nc3ccc(S(=O)(=O)N4CCC(C(=O)N5CCCCC5)CC4)cc13)CCCC2,?,-16%,-6%,-12%[57.1 µM],1%,-10%,8%,
Cc1ccc2c(c1)N(C(=O)c1ccc(F)cc1)C(C)(C)CC2(C)c1ccccc1 (centres undefined),.,-12%,-10%,.,7%,.,.,
Cc1ccc(C)c(-c2nc3ccc(N)cc3[nH]2)c1,?,?,-6%,-4%,-6%,0%,.,RECQ1 conf=16%[114 µM];ADP FP counter=?
Cc1ccc(-n2c(Cc3cccn3C)nnc2SCC(=O)NCc2ccco2)cc1,22µM*,?,1%,-28%,-6%,-5%,-15%,RECQ1 conf=-9%[114 µM];ADP FP counter=14%[91.9 µM]
Cc1ccc(-c2nn(-c3cccc(F)c3)cc2CN2CCN(c3ccccn3)CC2)o1,?,-4%,-20%,-6%,1%,15%,?,
COc1ccccc1NC(=O)Cc1noc(CSc2cc(C)c3ccccc3n2)n1,?,-3%,-9%,4%,-1%,4%,-16%,
N=C1/C(=C\c2coc3ccccc3c2=O)C(=O)N=C2SC(c3ccncc3)=NN12,?,?,?,22µM*,57%,-3%,?,
